Only some compounds are listed: those with a hit (about 2.3% of all), similar ones and a draw of the others.
ELG1 DNA repair – blocks ELG1-dependent DNA repair in HEK293T cells; Potency, µM (top dose mostly 46.1 µM), for the others: top-dose activity change, negative = inhibition, hits mostly inhibitors; actives 2.3% (n = 330,000); HEK293T ELG1-luciferase reporter, luminescence, 16 h; DNA damage induced by 5-fluorouridine; also: potency is read from the fitted curve at half-maximal effect; % is scaled to controls: 0 for no effect and ±100 for the full control effect; nearly all actives have a fitted effect of over 55% in size
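5-Fluorouridine DNA damage + compound/DMSO, 2,000 cells/well, 16 h, 37 °C/5% CO2. ONE-Glo, 30 min RT, luminescence. Readout = decrease in reporter signal.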
FUS yeast rescue – FUS proteinopathy suppression in yeast; S. cerevisiae FUS-expressing, growth rescue, OD600, 24 h; Potency, µM (titrated, usually from 76.6 µM), most hits filed as activators; AID 1347120; actives 0.24% (n = 390,000);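 also: potency is read from the fitted curve at half-maximal effect; plate controls were DMSO vehicle for no effect and reference control for full effect; nearly all actives have a fitted effect of over 55% in size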
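Galactose (2%) drives FUS expression in yeast precultured in raffinose; seeding density OD 0.005. Test compounds incubated 24hr at 30C and 99% humidity before absorbance at 600 nm was measured.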
Giardia kill – Giardia lamblia killing; Giardia lamblia trophozoite viability; activity change, % at 7.66 µM, hits read low; actives 0.15% (n = 340,000); AID 540267; in the data active = activity change below about -80%; inconclusive = between about -30% and that limit;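 also: parasites exposed to compound for two days anaerobically before the ATP read; % is scaled to controls: 0 for no effect and ±100 for the full control effect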
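Trophozoites 100 cells/well + cpd; 48 hrs, 37 deg C, anaerobic. ATPLite 1-Step added, 15-30 min RT, luminescence read (ATP-based viability).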
TRPV1 PAM – human TRPV1 potentiation. AID 540277. potentiation, % at 8.33 µM. actives 0.02% (n = 320,000). TRPV1-expressing cells, Fluo-8 calcium influx, capsaicin EC20 potentiation; in the data active = potentiation above about 80%; inconclusive = between about 30% and that limit; also: 0% is about no effect
Target sequence (Q8NER1 whole entry, looked up): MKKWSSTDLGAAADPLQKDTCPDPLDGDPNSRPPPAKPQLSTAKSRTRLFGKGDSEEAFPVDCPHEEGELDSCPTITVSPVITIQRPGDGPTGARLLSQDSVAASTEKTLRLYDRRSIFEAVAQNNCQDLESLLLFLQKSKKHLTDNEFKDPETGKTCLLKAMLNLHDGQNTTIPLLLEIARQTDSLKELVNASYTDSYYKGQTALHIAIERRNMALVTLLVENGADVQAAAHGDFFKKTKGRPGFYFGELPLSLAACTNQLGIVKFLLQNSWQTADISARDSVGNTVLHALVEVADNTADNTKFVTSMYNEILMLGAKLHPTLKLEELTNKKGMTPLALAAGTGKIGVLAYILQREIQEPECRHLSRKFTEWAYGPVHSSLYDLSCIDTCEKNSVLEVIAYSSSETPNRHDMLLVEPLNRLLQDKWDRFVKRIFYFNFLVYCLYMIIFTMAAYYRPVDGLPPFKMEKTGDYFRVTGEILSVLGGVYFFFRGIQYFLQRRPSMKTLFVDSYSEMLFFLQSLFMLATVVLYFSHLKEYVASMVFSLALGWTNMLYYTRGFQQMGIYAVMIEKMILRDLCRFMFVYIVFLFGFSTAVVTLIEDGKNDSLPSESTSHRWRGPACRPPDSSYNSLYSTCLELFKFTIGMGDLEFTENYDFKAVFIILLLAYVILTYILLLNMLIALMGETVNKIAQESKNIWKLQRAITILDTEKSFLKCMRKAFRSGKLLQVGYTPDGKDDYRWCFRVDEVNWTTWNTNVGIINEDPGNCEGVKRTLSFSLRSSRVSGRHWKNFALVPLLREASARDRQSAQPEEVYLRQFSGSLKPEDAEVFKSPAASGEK
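TRPV1-expressing cells were cultured overnight at 35.5C and loaded with Fluo-8 calcium dye for 40 to 90 min at room temperature. After a 10 s baseline, compound was added and calcium influx was read kinetically for 3 min (ex 480/em 520 nm).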
TRPV1 agonist – human TRPV1 agonism. Q8NER1. TRPV1-expressing cells, Fluo-8 calcium influx, agonist mode. activation, % at 8.33 µM. actives 0.19% (n = 320,000); in the data active = activation above about 80%; inconclusive = between about 30% and that limit; also: 0% is about no effect
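TRPV1-expressing cells were cultured overnight at 35.5C and loaded with Fluo-8 calcium dye for 40 to 90 min at room temperature. After a 10 s baseline, compound was added and calcium influx was read kinetically for 3 min (ex 480/em 520 nm).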
An asterisk follows results filed as active; i = inactive; ? = inconclusive; . = no result given. Unless noted, calls follow the shape of the dose curve; as a rule, active = well fitted curve in the direction sought with a large enough effect; inconclusive = small, poorly fitted or top-dose-only effect, or another doubt; inactive = no such curve, though single readings can be large; an effect the other way counts as inactive or inconclusive.

SMILES | ELG1 DNA repair | FUS yeast rescue | Giardia kill | TRPV1 PAM | TRPV1 agonist
COc1ccc2[nH]c3c(=O)n(Cc4ccc(C(=O)N5CCCCCC5)cc4)c(=S)[nH]c3c2c1 | ? | i | -3.9 | 9.7 | -0.6
CCCN1C[C@@H](C)[C@@H](OC)CN(C)C(=O)c2ccc(NC(=O)c3cccc(F)c3)cc2OC[C@H]1C | . | i | . | . | .
Cc1ccc2nc(N(CCN(C)C)C(=O)C3CCN(S(=O)(=O)c4cccs4)CC3)sc2c1 | . | i | . | . | .
O=C(NCc1ccc2c(c1)CCN2C(=O)c1ccc(F)cc1)c1ccc(Br)o1 | . | i | . | . | .
O=C(NCc1ccc2c(c1)OCO2)c1ccc2c(c1)N(Cc1cccc(Cl)c1)C(=O)c1ccccc1S2=O (configuration not stated) | . | i | . | . | .
Cc1ccc(Cl)cc1N1CCN(C(=O)C2CCN(S(=O)(=O)c3c(C)nn(C)c3C)CC2)CC1 | 18.4µM* | ? | -1.0 | 0.4 | -3.9
Cc1ccc2c(=O)c(C(=O)c3ccc(Cl)cc3)cn(CC(=O)Nc3ccc4c(c3)OCCO4)c2n1 | . | i | . | . | .
O=C(Nc1nc2ccc(S(=O)(=O)N3CCCCC3)cc2s1)c1ccncc1 | ? | 35.5µM* | -6.0 | 2.5 | 1.0
CCCCCc1ccc(OCCCC[n+]2ccc(C)cc2)c(CCCCC)c1 | 14.6µM* | ? | -6.4 | -25.1 | 7.4
COc1cccc(NC(=O)c2cc(-c3ccc(C)o3)nc3ccccc23)c1 | -6.7% | ? | -2.1 | -0.9 | 6.8
COc1ccccc1NC(=O)C1=C(C)Nc2nnnn2C1c1cc(Br)c(O)c(OC)c1 (configuration not stated) | . | i | . | . | .
Cc1sc2ncnc(SCC(=O)c3ccc4c(c3)OCCO4)c2c1-c1ccccc1 | 10.3µM* | . | -6.2 | 0.7 | 1.5
CCC(Oc1ccccc1F)C(=O)Nc1cc(-c2ccccc2)no1 (configuration not stated) | . | i | . | . | .
CC(C)c1ccc(NC(=O)CSC2=Nc3ccccc3C3=NC(CC(=O)NC4CCCCC4)C(=O)N23)cc1 (configuration not stated) | . | 31.6µM* | . | . | .
CCOc1ccc(CCNC(=O)CCCc2nnc3n(C)c(=O)c4sccc4n23)cc1OCC | . | i | . | . | .
O=c1c2c(nc3c(-c4cccc5ccccc45)c[nH]n13)CCC2 | -0.4% | i | -8.6 | ? | 16.4
CCOc1ccc2oc(C(=O)N3CCN(c4ccccn4)CC3)c(C)c2c1 | 1.0% | i | -6.4 | 15.1 | 1.4
COc1ccccc1N(CC(=O)Nc1ccc(Cc2ccncc2)cc1)S(=O)(=O)c1ccccc1 | 18.3µM* | i | -1.8 | -5.0 | -0.8
CCCOc1ccc(/C=C/C(=O)N2CCN(c3ccccn3)CC2)cc1 | -12.6% | i | 12.3 | -7.2 | -0.6
O=C1/C(=N\S(=O)(=O)c2cccs2)C([n+]2cccc(Cc3ccccc3)c2)=C([O-])c2ccccc21 | 2.31µM* | i | 24.7 | 1.7 | 2.2
CCc1ccc(-c2nc3c(c(SCc4ccc(F)cc4)n2)Cc2c(CO)cnc(C)c2O3)cc1 | . | i | . | . | .
O=C(CSCn1nnc2c(=O)[nH]c(Cc3ccc(F)cc3)nc21)Nc1cccc(C(F)(F)F)c1 | . | i | . | . | .
COc1ccccc1CN(Cc1cc2cc3c(cc2[nH]c1=O)OCCO3)Cc1nnnn1Cc1ccco1 | 20.6µM* | i | -4.2 | 3.1 | 5.7
Cc1ccccc1NC(=O)Cc1nc(-c2c[nH]c(C(=O)N3CCCC3)c2)cs1 | 16.4µM* | ? | 4.8 | -1.6 | -0.7
Cc1cnc([N+](=O)[O-])n1CCOC(=O)NC(=O)c1ccc(C(F)(F)F)cc1 | 2.4% | i | -90.8* | 5.5 | -4.4
SMILES | ELG1 DNA repair | FUS yeast rescue | Giardia kill | TRPV1 PAM | TRPV1 agonist
COc1ccc(OC)c(NC(=O)CN(c2ccc(C(C)C)cc2)S(=O)(=O)c2c(C)noc2C)c1 | 8.2µM* | ? | -0.2 | . | .
CCCCCc1ccc(OCCCC[n+]2cccc(C)c2)c(CCCCC)c1 | -16.1% | ? | -1.0 | -10.9 | 16.2
O=C(CSc1n[nH]c(-c2ccccn2)n1)Nc1ccc(Cl)cc1 | 20.6µM* | i | -7.0 | ? | 4.4
Oc1ccc(Nc2nc(-c3ccccc3F)nc3ccccc23)cc1 | -2.9% | i | -24.2 | 22.2 | 6.5
CCOC(=O)c1c(C)oc2c1c(C=NCc1ccccn1)c(O)c1ccccc12 | 18.4µM* | . | -6.7 | -6.4 | 17.5
Cc1ccccc1OCC(=O)Nc1ccccc1OCc1cc(=O)n2ccccc2n1 | . | i | . | . | .
Cc1ccc(-n2nc(C)c3c(-c4cccs4)c(C#N)c(N)nc32)cc1 | 12.6µM* | i | -10.2 | -4.5 | -3.1
CCOC(=O)c1sc2ccccc2c1S(=O)(=O)NCc1ccccc1OC | . | i | . | . | .
N#Cc1ccccc1Sc1ccccc1C(=O)OCC(N)=O | 4.8% | i | -3.0 | 7.7 | -0.4
COc1ccc2[nH]c3c(=O)n(Cc4ccc(C(=O)N5CCC(C(N)=O)CC5)cc4)c(=S)[nH]c3c2c1 | 8.2µM* | ? | -6.8 | 0.5 | -4.9
Cc1ccc(C)c2[nH]c(=O)c(CN(CCN3CCCC3)C(=O)Nc3cccc(Cl)c3)cc12 | 14.6µM* | 35.5µM* | 6.2 | ? | -0.4
CC(C)(C)SCCNC(=O)/C=C/c1ccc(F)cc1 | ? | i | ? | -38.6 | ?
COc1ccc(C(=O)c2c(C(F)(F)F)oc3c2C(=O)c2ccccc2C3=O)cc1 | 10.3µM* | i | -6.4 | -6.4 | 5.6
Cc1ccc(Nc2c(-c3ccc(N4CCOCC4)cc3)nc3ncccn23)c(C)c1 | 11.6µM* | i | 10.1 | 20.4 | -7.4
Cn1c2ccccc2c2ncn(Cc3ccco3)c(=O)c21 | 9.9% | i | -6.4 | 0.8 | -3.4
COc1cc(SC)ccc1C(=O)Nc1cc(C)c(OCC(=O)N2CCOCC2)c(C)c1 | 14.6µM* | . | -21.5 | 0.3 | -0.1
CCc1ccc(Cn2nnc(C(=O)Nc3ccc(C)cc3)c2N)cc1 | . | i | . | . | .
Cc1nn(Cc2ccc(Cl)cc2Cl)c(C)c1NC(=O)c1sc2ccccc2c1Cl | -2.5% | i | -15.0 | -2.0 | -5.8
Fc1cccc(F)c1/C=C/c1ccc2ccccc2n1 | ? | . | -12.5 | -5.8 | 16.5
Cc1cc(C)cc(NC(=O)c2sc3nc4n(c(=O)c3c2C)N=C(c2ccccc2)CS4)c1 | . | i | 3.0 | -8.8 | 6.6
Cc1ccc(S(=O)(=O)N2CCOCC2)cc1C(=O)NCCN1C(=O)S/C(=C\c2ccccc2Cl)C1=O | 20.6µM* | . | 3.9 | 3.6 | 9.2
CC(C)(C)OC(=O)NCCCC[C@H](NC(=O)c1[nH]cnc1C(=O)Nc1ccc(CNC(=O)OC(C)(C)C)cc1)C(=O)OC(C)(C)C | ? | ? | -3.3 | 28.2 | 4.0
CS(=O)(=O)N1CCn2c1nc1ccccc12 | 11.6% | i | 40.1 | -0.6 | -3.6

Screening data: PubChem BioAssay, National Center for Advancing Translational Sciences (NCATS)
